15 molecules from PubChem BioAssay (NCATS) can be followed below.

The structures appear in SMILES notation. “And” between values parts separate entries of the source, which are not always exact repeats. Equal entries are not always repeated. Records with an inconclusive call do not appear. A number with no mark means an inactive call. The source made the active and inactive calls. Calls follow the shape of the dose curve; as a rule, active = well fitted curve in the direction sought with a large enough effect; inconclusive = small, poorly fitted or top-dose-only effect, or another doubt; inactive = no such curve, though single readings can be large; an effect the other way counts as inactive or inconclusive.

Assay [1] concerns the target Cellular tumor antigen p53 (Homo sapiens) (UniProt P04637). Nature of the assay: Primary qHTS for small molecule compounds that upregulate eGFP-tagged delta133p53alpha (in N-terminal) cells. (AID 2060322). Also: nearly all actives have a fitted effect of over 75% in size. Also: potency is read from the fitted curve at half-maximal effect.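 As to activation: cells pre-induced with doxycycline then dosed without doxycycline; series mostly up to about 56 µM; 0% = DMSO vehicle and 100% = reference activator.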 To be noted: NCI-H358 eGFP-delta133p53alpha fluorescence, 24 h; activation: hits give high values. In outline:
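NCI-H358 cells pre-induced 24 h with 10 ng/ml doxycycline for eGFP-delta133p53alpha, plated dox-free and exposed 24 h at 37C to titrated compounds. Fixed, Hoechst-stained; gated GFP peak intensity by laser scanning cytometry, normalized to DMSO (0%) and 57.5 uM 5-azacytidine (100%).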
On the technique in general: Quantitative high-throughput screening tests each substance at several concentrations.

Assay [2] has as its target Aldehyde dehydrogenase, mitochondrial (Homo sapiens) (UniProt P05091). Nature of the assay: qHTS for Inhibitors of the Aldehyde Dehydrogenase Family (ALDH2) Primary screen (AID 2061308).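 Also: plate controls were vehicle for no effect and reference inhibitor for full effect; nearly all actives have a fitted effect of over 55% in size.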
In assay [3] the target is Retinaldehyde dehydrogenase 3 (Homo sapiens) (UniProt P47895). As to the kind of experiment: qHTS for Inhibitors of the Aldehyde Dehydrogenase Family (ALDH1A3) Primary screen (AID 2061315).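 Also: plate controls were DMSO vehicle for no effect and reference inhibitor for full effect.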
A short description of assay [4]: BET inhibitor-based combinations targeting novel dependencies in MECOM-rearranged (r) AML: SET-2 cell line (AID 2202231). Also: nearly all actives have a fitted effect of over 35% in size. Also: potency is read from the fitted curve at half-maximal effect.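 As to viability: plate controls were DMSO treated cells for no effect and wells without cells for full effect.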 To be noted: SET-2 AML cells viability, CellTiter-Glo luminescence, 48 h; viability: hits give low values, concentration not given here. In outline:
(§1)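 Readout: CellTiter-Glo luminescence. Exposure: 48 h, 11 concentrations, 500 cells/well. Metric: AUC and within-line Z-AUC after DMSO/empty-well normalization.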

Assay [5] is described as follows: BET inhibitor-based combinations targeting novel dependencies in MECOM-rearranged (r) AML: OCI-AML3 cell line (AID 2202232). Also: nearly all actives have a fitted effect of over 35% in size. Also: potency is read from the fitted curve at half-maximal effect. The note with it: Potency: OCI-AML3 viability. In outline:
as §1

Assay [6] is described as follows: BET inhibitor-based combinations targeting novel dependencies in MECOM-rearranged (r) AML: MV-4-11 cell line (AID 2202233). Also: nearly all actives have a fitted effect of over 45% in size. Also: potency is read from the fitted curve at half-maximal effect. In outline:
(§2)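 Seeding density was 500 cells/well, and drug exposure lasted 48 hr under standard culture conditions. Read-out used CellTiter-Glo reagent with a 15 min room-temperature incubation before luminescence measurement; AUC and Z-AUC summarize the normalized responses.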

The nature of assay [7]: BET inhibitor-based combinations targeting novel dependencies in MECOM-rearranged (r) AML: HNT-34 cell line (AID 2202234). Also: nearly all actives have a fitted effect of over 35% in size. Also: potency is read from the fitted curve at half-maximal effect. In outline: as §2
A short description of assay [8]: BET inhibitor-based combinations targeting novel dependencies in MECOM-rearranged (r) AML: UCSD-AML1 cell line (AID 2202235). Also: nearly all actives have a fitted effect of over 40% in size. Also: potency is read from the fitted curve at half-maximal effect. In outline: as §2
The nature of assay [9]: BET inhibitor-based combinations targeting novel dependencies in MECOM-rearranged (r) AML: AML-191 cell line (AID 2202236; also: nearly all actives have a fitted effect of over 35% in size; also: potency is read from the fitted curve at half-maximal effect). In outline: as §1
The nature of assay [10]: BET inhibitor-based combinations targeting novel dependencies in MECOM-rearranged (r) AML: AML-194 cell line (AID 2202237; also: nearly all actives have a fitted effect of over 40% in size; also: potency is read from the fitted curve at half-maximal effect). In outline:
as §1

Sequence of Cellular tumor antigen p53 (Homo sapiens) (P04637 whole entry, looked up): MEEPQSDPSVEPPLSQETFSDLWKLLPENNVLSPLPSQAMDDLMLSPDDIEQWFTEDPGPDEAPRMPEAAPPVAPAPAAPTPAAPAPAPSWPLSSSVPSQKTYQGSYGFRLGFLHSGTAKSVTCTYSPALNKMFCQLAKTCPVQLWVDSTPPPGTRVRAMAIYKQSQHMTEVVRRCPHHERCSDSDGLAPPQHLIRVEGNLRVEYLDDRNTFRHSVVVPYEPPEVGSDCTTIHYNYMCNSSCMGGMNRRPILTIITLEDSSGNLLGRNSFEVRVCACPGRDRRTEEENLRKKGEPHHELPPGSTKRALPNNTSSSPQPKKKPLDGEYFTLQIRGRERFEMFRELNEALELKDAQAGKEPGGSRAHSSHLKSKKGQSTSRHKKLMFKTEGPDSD

As for `COc1c(OCCCN2CCOCC2)ccc2c3n(c(=NC(=O)c4cnc(N)nc4)nc12)CCN3`, the activation in assay [1] is 8.4% and -29.5%. Besides, the activity change, negative = inhibition in assay [2] was -4.59% [at 11.2 µM]; in assay [3] it was 13.9% [at 11.2 µM]. Besides, the Potency in assay [4] is 1.08 µM (active); in assay [5] it was 0.034 µM (active); in assay [6], 0.0855 µM (active); in [7], 0.959 µM (active); in [8], 0.0428 µM (active).

As to `Cc1nc([C@](C)(O)CO)sc1-c1cnc(N)c(O[C@H](C)c2cc(F)ccc2-n2nccn2)c1`, the activation in assay [1] is -10.7%. The Potency result in assay [2] and in assay [3] was “inactive” throughout. For the same molecule, the Potency in assay [4] was 10.5 µM (active); in assay [5], 0.742 µM (active); in assay [6] it was 6.61 µM (active); in assay [7] it was 11.8 µM (active); in [8], 1.32 µM (active); in assay [9], 0.833 µM (active). Besides, the Potency in assay [10] was 1.18 µM (active).

On to `c1cncc(CN2CCC(n3ncc4c(N5CCOCC5)nc(-c5ccc6[nH]ccc6c5)nc43)CC2)c1`, for which, in assay [1], the activation was -11.7% and 12.5%. Besides, the Potency result in assay [2] and in assay [3] was “inactive” in each case. Further, the Potency is 3.72 µM (active) in [4]; 7.42 µM (active) in assay [5]; 3.72 µM (active) in [6]; 2.95 µM (active) in assay [7]; 0.833 µM (active) in [8].

On to `CC1(C)CC(=O)c2c(C(F)(F)F)nn(-c3ccc(C(N)=O)c(NC4CCC(O)CC4)c3)c2C1` (stereo not drawn), for which the activation in assay [1] was 11.9% and -1.67%. In addition, the Potency result in assay [2] and in assay [3] was “inactive” in each case. For the same molecule, the Potency was 0.148 µM (active) in [4]; 0.0742 µM (active) in assay [5]; 0.0372 µM (active) in [6]; 0.0934 µM (active) in assay [7]; 0.105 µM (active) in assay [8].

A word on the viability: it is a read-out of living cells in per cent, often relative to untreated cells. Take `CC(C)(C)c1nc(-c2cccc(NS(=O)(=O)c3c(F)cccc3F)c2F)c(-c2ccnc(N)n2)s1`: in [1], the Potency is 26.9 µM (active). Moreover, the Potency result in [2] and in [3] was “inactive” in each case. In addition, the viability in assay [4] is 98%.

As to `Oc1ccc([C@@H]2Oc3ccc(O)cc3[C@@H]3CCC[C@@H]32)cc1`, the activation in assay [1] is 23.4%. Also, the Potency entry in assay [2] and in [3] was “inactive” in each case. The Potency is 18.6 µM (active) in assay [4]; 16.6 µM (active) in assay [5]; 13.2 µM (active) in assay [6]; 9.34 µM (active) in assay [7]; 5.9 µM (active) in assay [8]; 5.9 µM (active) in assay [9]. In addition, the Potency in [10] is 7.42 µM (active).

With `CCOc1cc(C(=O)N2CCC(N3CCN(C)CC3)CC2)ccc1Nc1ncc2c(n1)N(C1CCCC1)c1ccccc1C(=O)N2C`, the Potency in [1] is 30.1 µM (active); in [4], 14.8 µM (active); in [5], 3.32 µM (active); in assay [6] it was 1.66 µM (active); in [7], 13.2 µM (active); in assay [8], 5.25 µM (active). Also, the values for the Potency in assay [9] and in [10] were 11.8 µM (active) and 8.33 µM (active), respectively. Besides, the Potency result in assay [2] and in assay [3] was “inactive” each time.

For the molecule `COc1ccc(-c2cc3c(C)nc(N)nc3n(C3CCC(OCCO)CC3)c2=O)cn1` (stereo not drawn), the activation in [1] is 3.45%. The Potency entry in assay [2] and in assay [3] was “inactive” throughout. Moreover, the Potency in assay [4] is 1.66 µM (active); in assay [5], 0.417 µM (active); in [6], 0.296 µM (active); in [7], 0.59 µM (active); in assay [8], 0.105 µM (active); in assay [9], 0.296 µM (active). The Potency in assay [10] is 0.209 µM (active).

In the case of `CC(=O)Nc1ccc(C(=O)Nc2ccccc2N)cc1`, the activation in [1] is 3% and -4.47%. Also, the Potency result in [2] and in [3] was “inactive” in each case. In addition, the Potency is 7.42 µM (active) in assay [4]; 16.6 µM (active) in assay [5]; 5.9 µM (active) in assay [6]; 11.8 µM (active) in [7]; 10.5 µM (active) in assay [8]; 18.6 µM (active) in assay [9]. Moreover, in assay [10], the Potency is 18.6 µM (active).

`CS(=O)(=O)c1ccc(Oc2cc(F)cc(C#N)c2)c2c1[C@H](O)C(F)(F)C2`: the activation in assay [1] is -20.7%. The Potency result in assay [2], in assay [3], in assay [5], in assay [6], in assay [7] and in [8] was “inactive” throughout. The Potency entry in assay [9] and in assay [10] was “inactive” throughout. In addition, the viability in assay [4] is 103%.

With `CO[C@@H]1COCC[C@@H]1N[C@@H]1CC[C@@](C(=O)N2CCc3ncc(C(F)(F)F)cc3C2)(C(C)C)C1`, the activation in [1] is -7.67% and -27.6%. The Potency entry in assay [2], in [3], in assay [5], in assay [6], in [7] and in [8] was “inactive” in each case. Moreover, the Potency result in [9] and in [10] was “inactive” throughout. The viability in assay [4] is 122%.

For the molecule `COc1ccc(F)c(F)c1C(=O)c1cnc(NC2CCN(S(C)(=O)=O)CC2)nc1N`, the Potency in assay [1] is 2.73 µM (active) and 2.69 µM (active); in assay [4], 2.09 µM (active); in assay [5] it was 1.86 µM (active); in [6], 1.32 µM (active); in assay [7], 2.35 µM (active); in assay [8] it was 1.66 µM (active). Moreover, the Potency in [9] and in assay [10] was 2.09 µM (active) in each case. In addition, the Potency result in assay [2] and in [3] was “inactive” throughout.

For `N#Cc1ccc(C2CCCc3cncn32)cc1` (stereo not drawn), in [1], the activation was -5%. Also, the Potency result in [2], in assay [3], in [5], in assay [6], in assay [7] and in assay [8] was “inactive” each time. For the same molecule, the Potency entry in assay [9] and in assay [10] was “inactive” throughout. In assay [4], the viability was 109%.

Consider `CCCC(CCC)C(=O)Nc1ccn([C@@H]2O[C@H](CO)[C@@H](O)C2(F)F)c(=O)n1`, for which the activation in assay [1] is -16.2%. Also, the Potency result in assay [2] and in assay [3] was “inactive” throughout. For the same molecule, the Potency in assay [4] is 3.72 µM (active); in assay [5], 0.934 µM (active); in assay [6], 1.05 µM (active); in assay [7], 4.68 µM (active); in [8], 4.17 µM (active); in [9], 2.35 µM (active). For the same molecule, the Potency in [10] was 2.63 µM (active).

For `CCOC(=O)[C@H]1O[C@@H]1C(=O)N[C@@H](CC(C)C)C(=O)NCCC(C)C`, the activation in assay [1] was 4.33%. Further, the Potency entry in [2], in assay [3], in [7], in assay [8], in assay [9] and in assay [10] was “inactive” in each case. Further, the viability in assay [4] is 108%. Also, the Potency was 18.6 µM (active) in assay [5] and 14.8 µM (active) in [6].
